Sampled rows, rich in hits. Any-hit rate of the full collection: about 2.9%.
B2AR arrestin: qHTS assay of beta-arrestin-biased ligands of beta2-adrenergic receptor | AID 492947, 2010 | beta-arrestin recruitment to beta2AR, cell-based reporter | 330,000 compounds, 0.02% hits | Beta-2 adrenergic receptor (Homo sapiens), P07550 | Potency, µM (doses to about 46.1 µM), for inactives: at the top dose activation, most hits filed as activators;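 further: potency means the concentration at half of the fitted maximal effect; 0% = DMSO controls and full agonism = EC100 isoproterenol or metaproterenol; nearly all actives have a fitted effect of over 65% in size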
Target sequence (P07550 whole entry, looked up): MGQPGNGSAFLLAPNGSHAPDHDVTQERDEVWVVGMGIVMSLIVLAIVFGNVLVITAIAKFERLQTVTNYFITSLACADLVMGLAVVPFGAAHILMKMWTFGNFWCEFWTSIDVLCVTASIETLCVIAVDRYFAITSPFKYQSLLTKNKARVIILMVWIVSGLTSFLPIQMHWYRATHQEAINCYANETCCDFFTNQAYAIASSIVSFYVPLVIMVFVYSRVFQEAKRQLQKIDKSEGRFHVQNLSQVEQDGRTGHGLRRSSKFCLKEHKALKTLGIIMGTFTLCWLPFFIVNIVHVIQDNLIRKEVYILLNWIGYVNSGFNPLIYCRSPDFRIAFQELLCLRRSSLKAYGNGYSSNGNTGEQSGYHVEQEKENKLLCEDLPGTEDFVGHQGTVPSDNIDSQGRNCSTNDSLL
IDH1 R132H inh: qHTS for Inhibitors of mutant isocitrate dehydrogenase 1 (IDH1): qHTS. Isocitrate dehydrogenase [NADP] cytoplasmic (Homo sapiens), O75874. IDH1-R132H enzyme, NADPH consumption, diaphorase/resazurin fluorescence. Potency, µM (series often up to 76.6 µM), without a hit: at the highest dose activity change, negative = inhibition, most hits filed as inhibitors. 390,000 compounds, 0.093% hits. AID 602179, 2012; further: potency means the concentration at half of the fitted maximal effect; on the % scale 0 is the no-effect control and ±100 the full control effect; nearly all actives have a fitted effect of over 65% in size
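IDH1-R132H (0.5 ug/mL) preincubated 30 min with compound, then NADPH (0.016 mM) and alpha-KG (2 mM) added; 80 min at RT, pH 7.5. Remaining NADPH coupled via diaphorase/resazurin to fluorescence (540/590 nm); concentration-response curves normalized to no-enzyme control.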
DRD3 agonist: qHTS of D3 Dopamine Receptor Agonist: qHTS; D(3) dopamine receptor (Homo sapiens), P35462; D3R DiscoveRx beta-arrestin cells, luminescence, 90 min; max activation, %; 410,000 compounds, 0.58% hits; in the data active means max activation above about 30%; further: 0% is about no effect
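Cells at 1500/well, incubated overnight, then treated with pinned compounds (dopamine as control) for 90 min at 37 degrees C. DiscoveRx reagent added for 30 - 60 minutes at room temperature; luminescence read.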
a7 integrin act: qHTS for Activators of Integrin-Mediated Alleviation for Muscular Dystrophy; Potency, µM (top dose mostly 38.3 µM), for the others: at the top dose activation, actives largely listed as activators; 350,000 compounds, 0.064% hits; alpha7betagal myoblasts, beta-gal FDG fluorescence, 48 h;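 further: potency means the concentration at half of the fitted maximal effect; 100% = response of the positive control SU9516; nearly all actives have a fitted effect of over 60% in size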
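Alpha7betagal+/- myoblasts (passage 13) were plated 16-24 hr, then exposed to compounds (1:260 dilution of DMSO stock) for 48 hours at 37C. After MPER lysis, β-galactosidase reporter activity was read as FDG fluorescence (ex 480/em 540) after 30 minutes.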
DRD3 antagonist: qHTS of D3 Dopamine Receptor Antagonist: qHTS; AID 652054, 2013; 360,000 compounds, 2.5% hits; D3R cells, DiscoveRx beta-arrestin luminescence, antagonist mode; hits give low values; max response, negative = inhibition, %; in the data active means max response below about -50%; inconclusive means no clear call, values can overlap the other calls; further: on the % scale 0 is the no-effect control and ±100 the full control effect
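Cells plated overnight at 1500 cells/well, then exposed to library compounds with dopamine controls for 90 minutes at 37 degrees C. DiscoveRx reagent added for 30–60 minutes at room temperature; luminescence read, quantitative HTS format.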
Active calls of the source: *; ? = inconclusive; nt = no result shown; ! = a repeat was not active; [ ] = remark or other dose. Unless noted, the call rests on the fitted dose curve; in most records, active means well fitted curve in the direction sought with a large enough effect; inconclusive means small, poorly fitted or top-dose-only effect, or another doubt; inactive means no such curve, though single readings can be large; an effect the other way counts as inactive or inconclusive.

SMILES	B2AR arrestin	IDH1 R132H inh	DRD3 agonist	a7 integrin act	DRD3 antagonist
CCOc1ccccc1CNC(=O)c1ccc2c(c1)N(Cc1ccc(C)cc1)CCS2	nt	nt	-11	nt	nt
COc1ccc(C(C(=O)NC2CCCCC2)N(C(=O)c2snc(C(N)=O)c2N)c2ccc(OC)cc2OC)cc1 (configuration not stated)	0%	-27%	-6	0%	-1
CC(=O)c1ccc(NC(=O)Cn2c(=O)n(Cc3ccco3)c(=O)c3sc4ccccc4c32)cc1	nt	-7%	0	nt	nt
Cc1ccccc1Cn1c2ccccc2c2cnn(CC(=O)NCCc3ccccc3)c(=O)c21	nt	-11%	-12	nt	nt
Cc1ccc(CC(=O)N(Cc2nc(-c3ccc(C)cc3)no2)C(C)C)cc1	nt	6%	-10	nt	nt
CC(C)(C)OC(=O)NCc1ccc(CNC(=O)c2[nH]cnc2C(=O)NCC(=O)OCc2ccccc2)cc1	1%	-9%	43*	0%	127
Cc1nc2c(OCc3ccc(C(F)(F)F)cc3)cccn2c1N(C)CC1CC1	nt	nt	-28	nt	-99*
CCCc1ccc(OCC(O)CN2CCN(c3ccccn3)CC2)cc1 (configuration not stated)	0%	4%	62*	?	-17
CCN(CC)CCOc1ccc2nc(N(C)C)sc2c1	-2%	2%	1	3%	-59*
CC1=NN(C(N)=S)C(=O)C1N=Nc1ccc(O)cc1 (configuration not stated)	0%	1%	16	-28%	-66*
Cc1cccc(NC(=O)Cn2c(=O)nc(-c3ccccc3)c3ccccc32)c1C	nt	3%	9	nt	nt
COc1cc(/C=C2\SC(=O)NC2=O)ccc1Oc1ccc([N+](=O)[O-])cc1[N+](=O)[O-]	0%	-33%	2	0%	0
CCc1ccc2nc(N3CCN(C)CC3)c(C#N)cc2c1	0%	-9%	1	8%	-68*
O=C(CCNC(=O)Cn1ccc2ccccc2c1=O)NCCN1CCN(c2cccc(Cl)c2)CC1	0%	7%	3	-4%	-61*
Cc1ccccc1Cn1nnc2c(=O)[nH]c(C3CCN(C(=O)c4ccccc4)CC3)nc21	nt	13%	-23	nt	nt
Cc1ccc(-c2noc(CCC(=O)N3CCN(c4cc(C)ccc4C)CC3)n2)cc1	0%	1%	6	-19%	53
COc1cc(NC(=O)CN(C)S(=O)(=O)c2ccc3c(c2)CC(C)N3C(C)=O)cc(OC)c1OC (configuration not stated)	0%	-4%	-3	10µM*	14
COC1CCCN(Cc2cn(C)nc2-c2ccc(Oc3ccccc3)cc2)C1 (configuration not stated)	-1%	-9%	-3	?	-52*
C(=C\c1ccccc1)/CN1CCN(C(c2nnnn2C2CCCCC2)C2CC2)CC1 (configuration not stated)	nt	nt	-7	nt	-4
CN1CCCN(CC(O)COCc2cccs2)CC1 (configuration not stated)	0%	0%	10	-32%	5
O=C1C=CC2(C=C1)O[C@H](Cc1ccccc1)[C@@H](Cc1ccccc1)O2	nt	2%	-30	-51%	-109*
C(=C\c1ccccc1)/CN1CCN(Cc2ccc3c(c2)OCO3)CC1	-1%	11%	-12	-30%	-61*
CCn1c(=O)c([N+](=O)[O-])c(NCCN(C)C)c2ccccc21	-1%	6%	-22	-14%	-59*
Cn1nnc2cc(NC(=O)NCc3ccc4c(c3)OCO4)ccc21	0%	0%	-20	14%	-90*
O=C(NCCC1=CCCCC1)C1CCN(C(=O)c2ccc(Cl)cc2)CC1	-1%	-1%	7	-8%	-131*
SMILES	B2AR arrestin	IDH1 R132H inh	DRD3 agonist	a7 integrin act	DRD3 antagonist
Cc1ccccc1Cn1c2ccccc2c2cnn(CC(=O)NCCCc3ccccc3)c(=O)c21	nt	-13%	-5	nt	nt
Fc1ccc(COc2ccccc2CNCc2ccncc2)cc1	0%	-3%	-7	-32%	-1
CCCC(=O)c1cc(O)c(O)cc1O	nt	nt	14	nt	nt
Cc1c2n(c3ccccc13)CCN(C)C2	0%	-13%	-19	-17%	?
CC(=O)Nc1sc2c(c1CN1CCN(c3ccccn3)CC1)CCCC2	0%	2%	-23	-33%	-62*
O=C(C[n+]1ccccc1)N/N=C/c1cc(Br)cc(Br)c1O	0%	5%	-45	0%	-165*
O=S(=O)(c1cccc2ccccc12)N1CCN(c2ccc(Cl)c(Cl)c2)CC1	nt	11%	71*	nt	nt
Cc1ccccc1-c1nnn(CC(=O)Nc2sc3c(c2C#N)CCC(C(C)(C)C)C3)n1 (configuration not stated)	nt	-4%	-1	nt	nt
Cc1ccccc1Nc1nn2c(=O)c3ccc(C(=O)NCC(C)c4ccccc4)cc3nc2s1 (configuration not stated)	nt	-4%	8	nt	nt
CCN1CCN(Cc2c(O)ccc3oc(C)c(C(=O)Nc4cccc(C(F)(F)F)c4)c23)CC1	nt	14%	-21	nt	nt
CC[C@]12c3[nH]c4cc(-c5ccco5)ccc4c3CCN1C(=O)[C@@H](CC(=O)NCC13CC4CC(CC(C4)C1)C3)C[C@@H]2C(=O)N1CCN(C(=O)C2CC2)CC1	0%	0%[38.3 µM]	-46	0%	-54*
O=C(N/N=C/c1ccc(O)cc1)c1cc[n+](Cc2ccccc2)cc1	-1%	6%	-3	-21%	?
CCOC(CNC(=O)c1ccc(N2CCc3ccccc32)c([N+](=O)[O-])c1)OCC	3%	10%	-12	-32%	-67*
Cc1cccc2sc(N(Cc3cccnc3)C(=O)CCS(=O)(=O)c3ccccc3)nc12	nt	-9%	-15	nt	nt
Cc1ccc(NC(=O)C2CC(O)CN2C(=O)OCc2ccccc2)cc1C (configuration not stated)	-1%	1%	-4	0%	-8
CC(C)CC1Nc2ncnc(N3CCN(c4ccccn4)CC3)c2N(Cc2ccc(Br)cc2)C1=O (configuration not stated)	0%	2%	-45	-9%	-99*!
OC(COCc1ccc(Cl)cc1)CN1CCN(c2ccccn2)CC1 (configuration not stated)	-1%	-2%	59*	-18%	0
COc1ccc2[nH]c3c(c2c1)CCN1C(=O)C(CC(=O)NCCC2=CCCCC2)C[C@H](C(=O)N(C(C)C)C(C)C)[C@@]31C (some centres not stated)	0%	-16%	30*	-32%	-3
CCC(C)[C@H]1COCCS(=O)(=O)N1Cc1ccccc1F (some centres not stated)	-1%	16%	-14	18%	-1
Cc1ccc(NC(=O)CN(C)C(=O)CSc2nc(C)cs2)cc1	0%	3%	-18	-14%	-62*
COc1cc2c(cc1OC)CN(Cc1ccccc1)CC2	-1%	-2%	-27	-21%	-24
CCCCC1=CC2=CC(=O)C(C)(OC(=O)CC)C(=O)C2=CN1c1cccc(C#N)c1 (configuration not stated)	nt	11%	32*	27%	-13
COCCNC(=O)c1ccc2nc(CCc3ccccc3)oc2c1	nt	9%	8	nt	nt
COc1ccccc1Cn1cc(C(=O)c2ccc(C)cc2)c(=O)c2cc(C)ccc21	nt	0%	5	nt	nt
Nc1n[nH]c2ccccc12	0%	4%	24	3%	8
